Data: PubChem BioAssay (NCATS)
Inconclusive results are not listed. A call without a number means that no potency is given here. Unmarked numbers belong to inactive results. Active and inactive are the calls of the source. The call rests on the fitted dose curve; in most records, active means well fitted inhibition curve with a large enough effect; inconclusive means small, poorly fitted or top-dose-only effect; inactive means flat fitted curve, though single readings scatter. Where a SMILES comes first, the peptide text is derived from it. Bridges are numbered along the chain shown (N, C = ends). [ ]: non-standard residue; d: D form. The star is where a group is joined. X1 = CCC(C)C(N)C1=NC(C(=O)*)CS1; PhLac = O=C(O)[CH](O)Cc1ccccc1; NMeV = CN[CH](C(=O)O)C(C)C; dOrn = NCCC[C@@H](N)C(=O)O
Further: nearly all actives have a fitted effect of over 65% in size.

The compounds below were run against Glutathione peroxidase 1 (Homo sapiens) (UniProt P07203) (assay: Primary qHTS Assay for Inhibitors of Recombinant Selenoprotein Glutathione Peroxidase 1 (GPX1) (AID 1845191)). Conditions: recombinant GPX1, GR-coupled NADPH fluorescence, 15 min; series mostly up to 48.8 µM.
Glutathione peroxidase 1 (Homo sapiens), sequence (P07203 whole entry, looked up): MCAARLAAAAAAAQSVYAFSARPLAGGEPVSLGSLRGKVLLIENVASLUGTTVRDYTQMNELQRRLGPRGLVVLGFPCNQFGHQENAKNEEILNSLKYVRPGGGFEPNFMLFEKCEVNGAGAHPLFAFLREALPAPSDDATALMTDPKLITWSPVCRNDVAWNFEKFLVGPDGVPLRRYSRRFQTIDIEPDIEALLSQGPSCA
Procedure, shortened: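 Recombinant GPX1 (10 nM final) was preincubated with compound for 30 min at room temperature, then reacted with 1 mM GSH, 0.5 mM CHP, 0.5 mM NADPH and 100 nM glutathione reductase; NADPH fluorescence (340/450 nm) was read at 0 and 15 min.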
CC[C@H](C)/C=C(C)/C=C/C(=O)Cc1cc(O)c(C)c(O)c1C=O was tested, and the Potency was “inactive”. In the case of CC(=O)N[C@H]1[C@H](O[C@H]2CC[C@@]3(C)C(CC[C@]4(C)C3CC=C3C5CC(C)(C)CC[C@]5(C(=O)O)[C@H](O[C@@H]5O[C@H](CO)[C@@H](O)[C@H](O)[C@H]5O)C[C@]34C)C2(C)C)O[C@H](CO[C@@H]2OC[C@H](O)[C@H](O)[C@H]2O[C@@H]2OC[C@@H](O)[C@H](O)[C@H]2O)[C@@H](O)[C@@H]1O (some centres undefined), the Potency was “inactive”. For CCC(=O)NS(=O)(=O)c1ccc(-c2c(-c3ccccc3)noc2C)cc1, the Potency was “inactive”. C/C1=C\C[C@H](O[C@@H]2O[C@H](CO)[C@@H](O)[C@H](O)[C@H]2O)/C(C)=C/[C@H]2OC(=O)[C@H](C)[C@@H]2CC1 was tested, and the Potency was “inactive”. With C=C1CCC2C(C)(COC3OC(COC(=O)CC(=O)O)C(O)C(O)C3O)CCCC2(C)C1CCC1=CCOC1=O (centres undefined) the Potency was “inactive”. With CC(C)C(=O)O[C@@H]1[C@@H](O)[C@@H](O[C@H]2O[C@H](CO)[C@@H](O)[C@H](O)[C@H]2O)O[C@H](CO)[C@H]1O the Potency was “inactive”. COC1CC(=O)C23C(=O)NC(CC(C)C)C2C(C)C(C)=CC3/C=C(\C)CCC1O (centres undefined) was tested, and the Potency was “inactive”. In the case of COc1cc(O[C@@H]2O[C@H](CO)[C@@H](O)[C@H](O)[C@H]2O)c(CCC(=O)OC[C@H]2O[C@@H](Oc3cc(OC)c(C4OC(=O)C(C)(O)C4O)cc3CCC(=O)O)[C@H](O)[C@@H](O)[C@@H]2O)cc1C1OC(=O)C(C)(O)C1O (some centres undefined), the Potency was “inactive”. With C=C(C(=O)O)[C@@H]1CC=C2CCC[C@H](C)[C@@]2(C)C1 the Potency was “inactive”. Nc1ncnc2c1ncn2[C@H]1CCCO1 was tested, and the Potency was “inactive”. In the case of C/C=C/C=C/C(CC(=O)O)Nc1ccc(C=O)cc1 (centres undefined), the Potency was “inactive”. In the case of CC1(C)CCCC2(C)C(CO)C3CCC2C31 (centres undefined), the Potency was “inactive”. With COc1cc(/C=C/C(=O)OC(C)(C)C(OC2OC(CO)C(O)C(O)C2O)C(=O)OCc2ccc(OC3OC(CO)C(O)C(O)C3O)cc2)ccc1O (centres undefined) the Potency was “inactive”. CCC(C)C(N)C1=NC(C(=O)N[C@@H](CC(C)C)C(=O)N[C@H](CCC(=O)O)C(=O)N[C@H](C(=O)N[C@H]2CCCCNC(=O)[C@H](CC(N)=O)NC(=O)[C@@H](CC(=O)O)NC(=O)[C@H](Cc3cnc[nH]3)NC(=O)[C@@H](Cc3ccccc3)NC(=O)[C@H]([C@@H](C)CC)NC(=O)[C@@H](CCCN)NC2=O)[C@@H](C)CC)CS1 (some centres undefined) (X1-L[dE]IK[dOrn]I[dF]H[dD]N; lactam 4-C) was tested, and the Potency was “inactive”. CC(C)(O)C1=CCC23COC(C2)C(O)(C(=O)O)CCC13 (centres undefined) was tested, and the Potency was “inactive”.

The compounds below were run against Phospholipid hydroperoxide glutathione peroxidase GPX4 (Homo sapiens) (UniProt P36969) (assay: Primary qHTS Assay for Inhibitors of Recombinant Selenoprotein Glutathione Peroxidase 4 (GPX4) (AID 1845192)). Conditions: recombinant GPX4, GR-coupled NADPH fluorescence, 15 min; series mostly up to 50 µM.
Phospholipid hydroperoxide glutathione peroxidase GPX4 (Homo sapiens), sequence (P36969 whole entry, looked up): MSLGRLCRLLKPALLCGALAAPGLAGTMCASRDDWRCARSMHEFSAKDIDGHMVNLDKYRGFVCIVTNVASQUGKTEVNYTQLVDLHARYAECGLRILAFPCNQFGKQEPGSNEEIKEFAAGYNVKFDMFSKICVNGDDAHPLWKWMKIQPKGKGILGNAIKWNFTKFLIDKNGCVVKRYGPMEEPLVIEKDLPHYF
Procedure, shortened: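 GR-coupled readout: 100 nM GR, 1 mM GSH, 0.5 mM NADPH; NADPH fluorescence (ex 340/em 450 nm) read at t=0 and after 15 min RT. GPX4 200 nM, preincubated 30 min with compound; substrate 0.5 mM CHP.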
In the case of CC[C@H](/C=C/[C@@H](C)[C@H]1CC[C@H]2[C@@H]3CC=C4C[C@@H](O)CC[C@]4(C)[C@H]3CC[C@]12C)C(C)C, the activity change, negative = inhibition was 1.85% [at 4.52 µM]. c1ccc(Cc2ncc3c(n2)CCNCC3)cc1 was tested, and the Potency was “inactive”. For C[C@@H]1O[C@@H](O[C@H]2[C@H](O[C@H]3CO[C@@H](O[C@H]4CC[C@@]5(C)C(CC[C@]6(C)C5CC[C@]57OC[C@@]8(CC[C@](C)(CO)CC85)[C@H](O)C[C@]76C)C4(C)C)[C@H](O[C@@H]4O[C@H](CO)[C@@H](O)[C@H](O)[C@H]4O)[C@H]3O)O[C@H](CO)[C@@H](O)[C@@H]2O)[C@H](O)[C@H](O)[C@H]1O (some centres undefined), the Potency was “inactive”. COC(=O)C1=CO[C@@H](O[C@@H]2O[C@H](CO[C@@H]3O[C@H](COC(=O)/C=C/c4ccc(O)cc4)[C@@H](O)[C@H](O)[C@H]3O)[C@@H](O)[C@H](O)[C@H]2O)[C@@H]2C(CO)=CC[C@H]12 was tested, and the Potency was “inactive”. For CC1(C)CC[C@]2(C(=O)O)CC[C@]3(C)C(=CCC4[C@@]5(C)C[C@H](O)[C@H](O[C@@H]6OC[C@H](O)[C@H](O)[C@H]6O)[C@@](C)(CO)C5CC[C@]43C)[C@@H]2C1 (some centres undefined), the Potency was “inactive”. In the case of CC(C)C(C(=O)N1CCCC1C(=O)O)N(C)C(=O)C(O)Cc1ccccc1 (centres undefined) (H-[PhLac]-[NMeV]-Pro-OH; configuration not given here), the Potency was “inactive”. In the case of C[C@@H]1CC[C@]2(C(=O)O[C@@H]3O[C@H](CO)[C@@H](O)[C@H](O)[C@H]3O)CC[C@]3(C)C(=CCC4[C@@]5(C)C[C@@H](O)[C@H](O)C(C)(C)C5CC[C@]43C)C2[C@]1(C)O (some centres undefined), the Potency was “inactive”. In the case of C=CC1(C)C=C2C(O)CC3C(C)(C(=O)O)CCCC3(C)C2CC1 (centres undefined), the Potency was “inactive”. For CC(=O)[C@@H]1CC[C@]2(C(=O)O)CC[C@]3(C)C(CCC4[C@@]5(C)CC[C@H](O)C(C)(C)C5CC[C@]43C)C12 (some centres undefined), the Potency was “inactive”. With CC1(C)CC(=O)N(CCCCN2CCN(c3ncccn3)CC2)C(=O)C1 the Potency was “inactive”. O=C(CCO[C@@H]1O[C@H](CO)[C@@H](O)[C@H](O)[C@H]1O)c1ccc(O)cc1 was tested, and the Potency was “inactive”. With COC(=O)C1(Cc2ccc(O)cc2)OC(=O)C(OC)=C1c1ccc(O)cc1 (centres undefined) the Potency was “inactive”. For COc1cc([C@H]2OC[C@]3(OC(C)=O)[C@@H](c4ccc(O[C@@H]5O[C@H](CO)[C@@H](O)[C@H](O)[C@H]5O)c(OC)c4)OC[C@H]23)ccc1O, the Potency was “inactive”. With CC(=O)O[C@@H]1[C@@H](OC(=O)/C=C/c2ccccc2)[C@H](C)O[C@@H](O[C@H]2[C@@H]3C=CO[C@@H](O[C@@H]4O[C@H](CO)[C@@H](O)[C@H](O)[C@H]4O)[C@@H]3[C@@]3(CO)O[C@@H]23)[C@@H]1OC(C)=O the Potency was “inactive”. In the case of CC1CCC2(C(=O)OC3OC(CO)C(O)C(O)C3O)CCC3(C(=O)O)C(=CCC4C5(C)CCC(OC6OC(C)C(O)C(O)C6O)C(C)(C)C5CCC43C)C2C1C (centres undefined), the Potency was “inactive”. With O=C1N(CC2CCCCN2)CCN1c1ccccc1 (centres undefined) the Potency was “inactive”. For Cc1coc2c1CC1OC1(C)CCC1OC1(C)C2 (centres undefined), the Potency was “inactive”. CC(CO[C@@H]1O[C@H](COC(=O)/C=C/c2ccc(O)c(O)c2)[C@@H](O)[C@H](O)[C@H]1O)C1(O)COC(=O)C1 (some centres undefined) was tested, and the Potency was “inactive”. With OCC1OC(Oc2cc(O)c3c(c2)OC(c2ccc(O)cc2)C(O)C3)C(O)C1O (centres undefined) the Potency was “inactive”. For CCNC(=O)[C@H]1O[C@H](n2cnc3c(NCC(c4ccccc4)c4ccccc4)nc(C(=O)NCCNC(=O)NC4CCN(c5ccccn5)CC4)nc32)[C@H](O)[C@@H]1O, the Potency was “inactive”. For CC1CCCC2OC2C(=O)c2c(O)cc(O)cc2CC(=O)O1 (centres undefined), the Potency was “inactive”. In the case of CN1C(=O)N[C@@H](Cc2c[nH]c3c(Cl)cccc23)C1=O, the Potency was “inactive”. In the case of CCC(=O)O[C@]1(C(=O)CCl)[C@@H](C)C[C@H]2[C@@H]3C[C@H](F)C4=CC(=O)C=C[C@]4(C)[C@@]3(F)[C@@H](O)C[C@@]21C, the Potency was “inactive”. In the case of C[C@@H]1O[C@@H](O[C@H]2[C@H](OC(=O)[C@]34CCC(C)(C)C[C@H]3C3=CCC5[C@@]6(C)CC[C@H](O[C@@H]7O[C@H](CO[C@@H]8OC[C@H](O)[C@H](O)[C@H]8O)[C@@H](O)[C@H](O)[C@H]7O)C(C)(C)C6CC[C@@]5(C)[C@]3(C)C[C@H]4O)OC[C@@H](O)[C@@H]2O)[C@H](O)[C@H](O)[C@H]1O[C@@H]1OC[C@H](O)[C@H](O[C@@H]2OC[C@@H](O)[C@H](O)[C@H]2O)[C@H]1O (some centres undefined), the activity change, negative = inhibition was -4.93% [at 9.73 µM]. For CC[C@H](C)/C=C(C)/C=C/C(=O)Cc1cc(O)c(C)c(O)c1C=O, the Potency was “inactive”. For CC(=O)N[C@H]1[C@H](O[C@H]2CC[C@@]3(C)C(CC[C@]4(C)C3CC=C3C5CC(C)(C)CC[C@]5(C(=O)O)[C@H](O[C@@H]5O[C@H](CO)[C@@H](O)[C@H](O)[C@H]5O)C[C@]34C)C2(C)C)O[C@H](CO[C@@H]2OC[C@H](O)[C@H](O)[C@H]2O[C@@H]2OC[C@@H](O)[C@H](O)[C@H]2O)[C@@H](O)[C@@H]1O (some centres undefined), the Potency was “inactive”. In the case of CCC(=O)NS(=O)(=O)c1ccc(-c2c(-c3ccccc3)noc2C)cc1, the Potency was “inactive”. With C/C1=C\C[C@H](O[C@@H]2O[C@H](CO)[C@@H](O)[C@H](O)[C@H]2O)/C(C)=C/[C@H]2OC(=O)[C@H](C)[C@@H]2CC1 the Potency was “inactive”. C=C1CCC2C(C)(COC3OC(COC(=O)CC(=O)O)C(O)C(O)C3O)CCCC2(C)C1CCC1=CCOC1=O (centres undefined) was tested, and the Potency was “inactive”. With CC(C)C(=O)O[C@@H]1[C@@H](O)[C@@H](O[C@H]2O[C@H](CO)[C@@H](O)[C@H](O)[C@H]2O)O[C@H](CO)[C@H]1O the Potency was “inactive”. COC1CC(=O)C23C(=O)NC(CC(C)C)C2C(C)C(C)=CC3/C=C(\C)CCC1O (centres undefined) was tested, and the Potency was “inactive”. COc1cc(O[C@@H]2O[C@H](CO)[C@@H](O)[C@H](O)[C@H]2O)c(CCC(=O)OC[C@H]2O[C@@H](Oc3cc(OC)c(C4OC(=O)C(C)(O)C4O)cc3CCC(=O)O)[C@H](O)[C@@H](O)[C@@H]2O)cc1C1OC(=O)C(C)(O)C1O (some centres undefined) was tested, and the Potency was “inactive”. With C=C(C(=O)O)[C@@H]1CC=C2CCC[C@H](C)[C@@]2(C)C1 the Potency was “inactive”. For Nc1ncnc2c1ncn2[C@H]1CCCO1, the Potency was “inactive”. With C/C=C/C=C/C(CC(=O)O)Nc1ccc(C=O)cc1 (centres undefined) the Potency was “inactive”. With CC1(C)CCCC2(C)C(CO)C3CCC2C31 (centres undefined) the Potency was “inactive”. With COc1cc(/C=C/C(=O)OC(C)(C)C(OC2OC(CO)C(O)C(O)C2O)C(=O)OCc2ccc(OC3OC(CO)C(O)C(O)C3O)cc2)ccc1O (centres undefined) the Potency was “inactive”. With CCC(C)C(N)C1=NC(C(=O)N[C@@H](CC(C)C)C(=O)N[C@H](CCC(=O)O)C(=O)N[C@H](C(=O)N[C@H]2CCCCNC(=O)[C@H](CC(N)=O)NC(=O)[C@@H](CC(=O)O)NC(=O)[C@H](Cc3cnc[nH]3)NC(=O)[C@@H](Cc3ccccc3)NC(=O)[C@H]([C@@H](C)CC)NC(=O)[C@@H](CCCN)NC2=O)[C@@H](C)CC)CS1 (some centres undefined) (X1-L[dE]IK[dOrn]I[dF]H[dD]N; lactam 4-C) the Potency was “inactive”. With CC(C)(O)C1=CCC23COC(C2)C(O)(C(=O)O)CCC13 (centres undefined) the Potency was “inactive”.
